The record followed here is PubChem BioAssay AID2661 (Broad Institute, 2010).

Molecules are shown by their SMILES. Among all 320,000 compounds or so, about 240 (0.075%) were called active. This excerpt belongs to a sample that is enriched for actives. A number with no mark means an inactive call.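 The calls were made as follows: active = inhibition at or above 25%, using the most active replicate where run in duplicate; inactive = inhibition below 25%.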

Serine/threonine-protein kinase 33 (Homo sapiens), sequence (Q9BYT3 whole entry, looked up): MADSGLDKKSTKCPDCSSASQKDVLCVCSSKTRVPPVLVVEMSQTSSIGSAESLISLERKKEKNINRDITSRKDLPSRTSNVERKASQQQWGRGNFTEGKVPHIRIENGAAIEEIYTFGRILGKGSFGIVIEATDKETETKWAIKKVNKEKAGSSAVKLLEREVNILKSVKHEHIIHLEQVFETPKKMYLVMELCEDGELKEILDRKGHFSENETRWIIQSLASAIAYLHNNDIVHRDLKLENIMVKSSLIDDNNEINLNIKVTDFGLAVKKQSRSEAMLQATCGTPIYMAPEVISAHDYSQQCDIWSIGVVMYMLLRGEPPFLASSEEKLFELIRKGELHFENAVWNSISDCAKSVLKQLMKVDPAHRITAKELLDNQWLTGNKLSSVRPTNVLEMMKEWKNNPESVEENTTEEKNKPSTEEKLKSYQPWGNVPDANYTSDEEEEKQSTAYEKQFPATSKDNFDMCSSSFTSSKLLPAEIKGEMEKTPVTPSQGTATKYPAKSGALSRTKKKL

This test concerns the target Serine/threonine-protein kinase 33 (Homo sapiens) (UniProt Q9BYT3). The test can be described thus: inhibitors of purified STK33 kinase, primary screen, biochemical, ADP-Glo luminescence, homogeneous, cell-free (AID 2661). As to conditions: purified STK33, MBP phosphorylation, at 10 µM, active compounds read high. On the technique in general: ADP-Glo turns the ADP formed in a reaction into a luminescent signal.
With `Cc1cccc(NC(=S)Nc2ccc3cn[nH]c3c2)c1`, the inhibition – broadly, the drop in the measured response relative to a control, in per cent – is 11.6%.
Consider `O=C(COC(=O)c1cccnc1Cl)NC12CC3CC(CC(C3)C1)C2`, for which the inhibition was -1.76%.
As to `O=C(CN1C(=O)NC2(CCCCCCC2)C1=O)NCc1ccc(F)cc1`, the inhibition is 0.305%.
Regarding `COc1c(O)cc2oc(-c3ccc(O)c(O)c3)cc(=O)c2c1O`, the inhibition was 44.2% (active).
On to `CC(C)C[C@H](CO)Nc1nc(N(C)c2cccc(Cl)c2)c2ncn(C(C)C)c2n1`, for which the inhibition was -0.739%.
The same measure for `CC1CCCCC1NC(=O)Cn1cnc2c1c(=O)n(C)c(=O)n2C` (centres undefined): 1.66%.
The same measure for `CN=C(Nc1cccc(S(=O)(=O)N2CCOCC2)c1)c1ccccc1`: -1.05%; for `CC(=O)c1c(C)[nH]c(C(=O)COC(=O)c2cccs2)c1C`: -3.01%; for `COc1ccc(-c2oc3ncn(Cc4ccco4)c(=N)c3c2-c2ccc(OC)cc2)cc1`: 0.0388%.
For `O=C(NCc1ccc2c(c1)OCO2)c1cc([N+](=O)[O-])ccc1N1CCOCC1` the value was 0.302%; for `Cc1ccc(NC(=O)Cn2cnc3c(OCc4ccccc4)ncnc32)cc1C`, -0.221%; for `COc1ccccc1N=Cc1c(O)c2ccccc2oc1=O`, -1.49%.
Take `COC(=O)c1ccc(CNC(=O)c2ccc(S(=O)(=O)N3CCCCCC3)cc2)cc1`: the inhibition was -0.472%.
`Cc1cc(C)nc(N/N=C/c2ccc([N+](=O)[O-])o2)n1`: the inhibition is 0.179%.
The same measure for `O=C1COc2ccc(C(=O)COC(=O)c3ccccc3Cl)cc2N1`: -0.902%; for `COc1ccc2nc3n(c(=O)c2c1)-c1ccc(Cl)cc1C(=O)NC3Cc1ccccc1` (centres undefined): 0.119%; for `CCN(CC(=O)NCc1ccc(F)cc1)S(=O)(=O)c1ccc(Cl)s1`: 0.0366%.
As to `Cc1ccccc1NC(=O)CSC(=O)c1ccccc1`, the inhibition was -0.158%.
Turning to `O=C(NNS(=O)(=O)c1c(F)cc(F)c(Cl)c1F)C12CC3CC(CC(C3)C1)C2`, the inhibition is 0.0785%.
Take `COc1ccc(C(=O)C(C)OC(=O)c2cccc(S(=O)(=O)Nc3c(C)n(C)n(-c4ccccc4)c3=O)c2)cc1` (centres undefined): the inhibition is -0.0798%.
For `COc1ccccc1CNC(=O)COC(=O)c1cccs1` the value was -1%; for `COc1cc(OC)cc(-c2cc3ccc(F)cc3cn2)c1`, 1.46%.
Regarding `Cc1occc1C(=O)Nc1cccc(S(=O)(=O)N2CCOCC2)c1`, the inhibition is -0.0898%.
The same measure for `COc1ccc(CCNC(=O)COC(=O)c2cnc(Cl)c(Cl)c2)cc1`: 0.375%.
